Results filed as inconclusive are left out. Entries that show only a call come without a potency. Active and inactive are the calls of the source. The call rests on the fitted dose curve; in most records, active means well fitted curve in the direction sought with a large enough effect; inconclusive means small, poorly fitted or top-dose-only effect, or another doubt; inactive means no such curve, though single readings can be large; an effect the other way counts as inactive or inconclusive.
Columns and labels:
[1] = OV-KATE Cancer Cell Toxicity qHTS against the NCATS CANVASS Library (AID 1347345)
Outline: (§1)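 Per well, 1000 cells; exposure 72 h with compound at 11 final concentrations; readout CellTiter-Glo luminescence.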

[2] = HPAF-II Cancer Cell Toxicity qHTS against the NCATS CANVASS Library (AID 1347346); further: nearly all actives have a fitted effect of over 55% in size
Outline: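 First, HPAF-II cells are plated (1000 cells/well) and held 4 h at 37 degrees C. Next, compounds are pin-transferred as an 11-point series. After 72 h, CellTiter-Glo is added and luminescence measured.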

[3] = UWB1.289 Cancer Cell Toxicity qHTS against the NCATS CANVASS Library (AID 1347347); settings: UWB1.289 viability, CellTiter-Glo luminescence, 72 h; further: potency means the concentration at half of the fitted maximal effect; nearly all actives have a fitted effect of over 60% in size
Outline: as §1

[4] = OV-SAHO Cancer Cell Toxicity qHTS against the NCATS CANVASS Library (AID 1347348); further: nearly all actives have a fitted effect of over 55% in size
Outline: as §1

[5] = Panc-1005 Cancer Cell Toxicity qHTS against the NCATS CANVASS Library (AID 1347349); further: nearly all actives have a fitted effect of over 60% in size; further: potency means the concentration at half of the fitted maximal effect
Outline: as §1

[6] = U-118MG Cancer Cell Toxicity qHTS against the NCATS CANVASS Library (AID 1347351)
Outline: as §1

[7] = COV-362 Cancer Cell Toxicity qHTS against the NCATS CANVASS Library (AID 1347352)
Outline: (§2)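 First, 1000 cells go into each well and rest for 4 hours. Next, an 11-point dilution range is pinned in. Plates then incubate 72 hours before CellTiter-Glo addition and luminescence reading.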

[8] = A2780 Cisplatin Sensitive Ovarian Cancer Cell Toxicity qHTS against the NCATS CANVASS Library (AID 1347353); settings: A2780 ovarian cancer viability, ATPLite luminescence, 72 h; at 46.1 µM (top of the series); further: nearly all actives have a fitted effect of over 60% in size
Outline: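 Cells are plated at 750 per well and rest for 4 hours. Compounds are added across eleven concentrations, and incubated 72 hours before ATP is quantified by luminescence.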

[9] = UWB1.289-WTBRCA1 Cancer Cell Toxicity qHTS against the NCATS CANVASS Library (AID 1347354)
Outline: as §2

[10] = HEK-293 Cancer Cell Toxicity qHTS against the NCATS CANVASS Library (AID 1347355); settings: HEK-293 viability, CellTiter-Glo luminescence, 72 h; at 46.1 µM (top of the series); further: nearly all actives have a fitted effect of over 65% in size
Outline: as §2

[11] = HPAF-II 24hr Apoptosis Induction qHTS against the NCATS CANVASS Library (AID 1347356)
Outline: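 Cells seeded at 500 per well, then compounds pin-transferred in an 11-point concentration series. After 24 hours at 37 degrees C, Caspase-Glo 3/7 was added and luminescence measured following 15 min at room temperature.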

[12] = HEK293 18hr Apoptosis Induction qHTS against the NCATS CANVASS Library (AID 1347357)
Outline: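 Luminescent caspase-3/7 signal is measured in HEK293 cells exposed for 18 hours to an 11-point concentration series; doxorubicin serves as the plate control.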

[13] = HPAF-II 12hr Apoptosis Induction qHTS against the NCATS CANVASS Library (AID 1347358)
Outline: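 Cells plated at 500 per well are dosed with compound and incubated 12 hours at 37 degrees C. Caspase-Glo 3/7 reagent is added and, after 15 min at room temperature, luminescence proportional to caspase activity is measured.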

[14] = HEK293 24hr Apoptosis Induction qHTS against the NCATS CANVASS Library (AID 1347359)
Outline: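 HEK293 cells, 500 per well, exposed to an 11-point compound series for 24 hours at 37 degrees C. Caspase 3/7 activity read by Caspase-Glo luminescence (DEVD substrate) after 15 min at room temperature.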

[15] = HPAF-II 18hr Apoptosis Induction qHTS against the NCATS CANVASS Library (AID 1347360)
Outline: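 Apoptosis was scored as caspase-3/7 activity in HPAF-II pancreatic cancer cells treated 18 hours with an 11-point concentration series.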

[16] = SW1088 Cancer Cell Toxicity qHTS against the NCATS CANVASS Library (AID 1347350); settings: SW1088 viability, CellTiter-Glo luminescence, 72 h; further: potency means the concentration at half of the fitted maximal effect; nearly all actives have a fitted effect of over 75% in size
Outline: as §1

| SMILES | outcome [1] | outcome [2] | Potency [3] | outcome [4] | Potency [5] | outcome [6] | outcome [7] | outcome [8] | outcome [9] | outcome [10] | outcome [11] | outcome [12] | outcome [13] | outcome [14] | outcome [15] | Potency [16] |
| --- | --- | --- | --- | --- | --- | --- | --- | --- | --- | --- | --- | --- | --- | --- | --- | --- |
| O=c1c(O)c(-c2ccc(O)c(O)c2)oc2cc(O)ccc12 | inactive | inactive | 7.47 µM (active) | inactive | inactive | inactive | inactive | inactive | inactive | inactive | inactive | inactive | inactive | inactive | inactive | – |
| C=C(C)[C@@H]1CC[C@]2(C(=O)O)CC[C@]3(C)[C@H](CC[C@@H]4[C@@]5(C)CC[C@H](O)C(C)(C)[C@@H]5CC[C@]43C)[C@@H]12 | – | – | – | – | 18.8 µM (active) | inactive | – | – | – | – | inactive | inactive | inactive | inactive | inactive | 4.73 µM (active) |

— PubChem BioAssay (NCATS)
